# Experimental data published in the supplement of paper PMC6555819.
# Tests used:
# Test in all cases: PBM binding z-score (relative to random genomic background probes); higher = stronger binding; sequences stand for … in GC…GCGATTGACAGCGTAGAATGAAGG
# [1] = test system: FXR:RXRa (NR concentration 270 nM, RXRa partner concentration 90 nM)
# Procedure, shortened: (§1)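 Antibodies against each partner of ligand-free nuclear receptor dimers (one per run) detected binding on custom Agilent 4×180K protein-binding microarrays after 1 h incubation. The double-stranded probes had 34-nt variable regions carrying direct-repeat seeds, single-nucleotide variants, half-site ablations and random human genomic background sequences. Binding z-scores, from regression-normalized fluorescence, use the random background probes as reference.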
# [2] = test system: LXRa:RXRa (NR concentration 270 nM, RXRa partner concentration 90 nM)
# Procedure, shortened: as §1
# [3] = test system: LXRa homodimer (NR concentration 270 nM)
# Procedure, shortened: as §1
# [4] = test system: LXRb:RXRa (NR concentration 270 nM, RXRa partner concentration 90 nM)
# Procedure, shortened: as §1
# [5] = test system: LXRb homodimer (NR concentration 270 nM)
# Procedure, shortened: as §1
# [6] = test system: PPARa:RXRa (NR concentration 270 nM, RXRa partner concentration 90 nM)
# Procedure, shortened: as §1
# [7] = test system: PPARg:RXRa (NR concentration 180 nM, RXRa partner concentration 90 nM)
# Procedure, shortened: as §1
# [8] = test system: PPARg:RXRa 270nM:90nM, anti-RXR (NR concentration 270 nM, RXRa partner concentration 90 nM)
# Procedure, shortened: as §1
# [9] = test system: PPARg:RXRa 30nM:10nM, anti-RXR (NR concentration 30 nM, RXRa partner concentration 10 nM)
# Procedure, shortened: as §1
# [10] = test system: PPARg:RXRa 90nM:30nM, anti-RXR (NR concentration 90 nM, RXRa partner concentration 30 nM)
# Procedure, shortened: as §1
# [11] = test system: PPARg:RXRa DBDmut IVT, anti-RXR (DBD mutation: RXRa K156A/R161A, NR concentration 270 nM, RXRa partner concentration 90 nM)
# Procedure, shortened: as §1
# [12] = test system: PPARg:RXRa IVT, anti-PPARg (NR concentration 270 nM, RXRa partner concentration 90 nM)
# Procedure, shortened: as §1
# [13] = test system: PPARg DBDmut:RXRa IVT, anti-PPARg (DBD mutation: PPARg1 K132A/R137A, NR concentration 270 nM, RXRa partner concentration 90 nM)
# Procedure, shortened: as §1
# [14] = test system: PPARg DBDmut IVT, anti-PPARg (DBD mutation: PPARg1 K132A/R137A, NR concentration 270 nM)
# Procedure, shortened: as §1
# [15] = test system: PPARg homodimer (NR concentration 180 nM)
# Procedure, shortened: as §1
# [16] = test system: PXR:RXRa (NR concentration 270 nM, RXRa partner concentration 90 nM)
# Procedure, shortened: as §1
# [17] = test system: PXR homodimer (NR concentration 270 nM)
# Procedure, shortened: as §1
# [18] = test system: RARa:RXR (NR concentration 270 nM, RXRa partner concentration 90 nM)
# Procedure, shortened: as §1
# [19] = test system: RARa homodimer (NR concentration 270 nM)
# Procedure, shortened: as §1
# [20] = test system: RARb:RXRa (NR concentration 270 nM, RXRa partner concentration 90 nM)
# Procedure, shortened: as §1
Sequence,PBM binding z-score [1],PBM binding z-score [2],PBM binding z-score [3],PBM binding z-score [4],PBM binding z-score [5],PBM binding z-score [6],PBM binding z-score [7],PBM binding z-score [8],PBM binding z-score [9],PBM binding z-score [10],PBM binding z-score [11],PBM binding z-score [12],PBM binding z-score [13],PBM binding z-score [14],PBM binding z-score [15],PBM binding z-score [16],PBM binding z-score [17],PBM binding z-score [18],PBM binding z-score [19],PBM binding z-score [20]
CGAACTAGGTCCGAACAGGACAGTGAAGGATGAT,-0.542,-0.905,-0.619,-1,-0.811,-1.03,0.576,-0.558,-0.414,-0.784,1.53,0.592,-1.02,-0.172,-1.32,-0.715,-0.581,-0.746,-0.281,-0.345
CGTCCAAGGTCAATGCTAGGACAGTGAAAGCATT,6.19,4.43,0.325,3.53,0.27,5.19,3.96,4.09,1.22,2.76,3.02,3.24,-0.452,-0.465,1.7,3.22,0.241,3.44,-0.11,4.96
AGAATGATGTTAAGATCAGGGAAACAGAATACAT,-0.488,-0.548,-0.153,-0.269,-0.588,-0.205,0.948,-0.174,0.282,-0.132,-0.786,-0.128,-0.544,0.266,-0.958,-0.441,-0.00916,-0.274,0.423,-0.436
GCGACTGGGGCGAAGCAGGTTACCATAAGGTTGG,-0.35,-0.539,-0.81,-0.315,-1.13,0.234,0.378,-0.549,-0.972,-0.732,0.93,0.737,-1.9,-1.09,-0.411,-0.249,-0.709,-0.0547,-0.898,0.235
GTACCATGGTGAATAGGTCGTTGATGAGTAGGCG,-0.238,0.114,-0.331,-0.0798,-0.524,0.641,0.623,0.293,-0.175,0.119,0.107,0.275,-0.162,0.3,0.352,0.151,-0.347,0.29,-0.148,0.41
TCTCGGAGGACACGAAGGTCAGAACTTTCCAGAG,0.92,1.16,0.605,1.31,-0.708,1.69,0.527,1.59,2.55,1.96,1.69,0.656,0.251,-1.14,1.13,1.84,1.09,1.81,0.264,3.08
CCGACTGGGGCAATGGTTACCATACTCAGTACGA,-0.281,-0.63,-0.543,-0.411,-1.1,0.901,2.88,3.63,1.72,3.63,3.21,3.14,-0.545,-0.357,0.166,-0.648,-0.201,-0.309,-0.393,0.161
